# Screening results: PubChem, several laboratories
# An excerpt weighted towards active compounds, which were near 1.6% of everything screened.
# NALP1 yeast inh: blocks the NALP1 inflammasome reconstituted in yeast | inhibition, % at 10 µM | S. cerevisiae NALP1/ASC/caspase-1 growth, X-gal OD620, 72 h | 280,000 compounds, 0.61% hits; in the data active = inhibition mostly above about 24%, no sharp cut-off; inactive = mostly below about 32%
# MOR-DOR ag: agonists of human mu-delta opioid receptor heterodimerization | P35372+P41143 | cells, OPRM1-OPRD1 heterodimerization, luminescence | activation, % at 9.3 µM | 340,000 compounds, 0.3% hits | AID 504326; in the data active = activation above about 18%;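 note: 0% = vehicle-treated cells and 100% = reference agonist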
# Target sequence (P35372 whole entry, looked up): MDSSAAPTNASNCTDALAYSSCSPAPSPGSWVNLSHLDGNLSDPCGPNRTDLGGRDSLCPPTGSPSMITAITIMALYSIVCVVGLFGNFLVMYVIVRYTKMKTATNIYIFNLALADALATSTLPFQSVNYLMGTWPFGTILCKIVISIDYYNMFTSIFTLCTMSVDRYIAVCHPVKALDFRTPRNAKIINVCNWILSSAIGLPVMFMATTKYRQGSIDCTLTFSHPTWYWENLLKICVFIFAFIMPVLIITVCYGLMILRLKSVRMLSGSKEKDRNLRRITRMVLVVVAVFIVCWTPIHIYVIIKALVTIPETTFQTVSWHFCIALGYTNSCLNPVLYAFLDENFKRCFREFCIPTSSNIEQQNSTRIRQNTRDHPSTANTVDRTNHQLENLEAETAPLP
# Target sequence (P41143 whole entry, looked up): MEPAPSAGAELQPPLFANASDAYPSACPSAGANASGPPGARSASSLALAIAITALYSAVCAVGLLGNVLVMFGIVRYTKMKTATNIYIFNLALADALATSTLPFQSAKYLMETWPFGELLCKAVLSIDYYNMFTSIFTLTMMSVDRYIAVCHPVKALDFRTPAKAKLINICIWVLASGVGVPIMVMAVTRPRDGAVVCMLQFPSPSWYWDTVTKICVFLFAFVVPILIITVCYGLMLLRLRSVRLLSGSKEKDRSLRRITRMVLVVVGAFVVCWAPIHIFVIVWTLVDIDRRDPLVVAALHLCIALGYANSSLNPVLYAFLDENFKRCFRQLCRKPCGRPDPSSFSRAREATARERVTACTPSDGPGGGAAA
# MOR-DOR inv ag: inverse agonists of human mu-delta opioid receptor heterodimerization; AID 504357; 340,000 compounds, 0.21% hits; inhibition, % at 9.3 µM; cell-based MOR-DOR heterodimer luminescence, inverse agonism; P35372+P41143; in the data active = inhibition above about 22%, passing the limit was not always enough;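 note: 0% = cells with DMSO and 100% = wells without cells with DMSO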
# HTR5A inv ag: inverse agonist of human HTR5A in OPRM1-OPRD1 counter-screen | P47898 | HTR5A cell line, luminescence, inverse agonism | inhibition, % at 9.3 µM | 340,000 compounds, 0.083% hits | AID 504634; in the data active = inhibition mostly above about 23%, no sharp cut-off; inactive = mostly below about 18%;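 note: 0% = cells with DMSO and 100% = no-cell wells with DMSO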
# PolyA inhibitor: yeast polyadenylation inhibition | S. cerevisiae SKY197-pL101 polyadenylation reporter, beta-gal luminescence; efflux-impaired pdr1/pdr3 knockout yeast; score 100 = 6 SD above DMSO | activity score, % at 12 µM | 300,000 compounds, 0.02% hits | AID 1875;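 active = lowest replicate activity score at least 50, where 100 means six control SD above control mean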;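 note: yeast exposed to compound for 9 h at 30 °C; higher score means more reporter readthrough which indicates perturbed polyadenylation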
# HTR5A ag ctr: counter-screen for OPRM1-OPRD1 agonists: human HTR5A agonism; P47898; HTR5A agonist assay, luminescence, cell-based; activation, % at 9.3 µM; 340,000 compounds, 0.61% hits; in the data active = activation mostly above about 9.5%, no sharp cut-off; inactive = mostly below about 7.6%;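 note: 0% = cells with vehicle only and 100% = reference agonist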
# Starred values were filed as active, the others as inactive; / = not tested or not shown.
SMILES,NALP1 yeast inh,MOR-DOR ag,MOR-DOR inv ag,HTR5A inv ag,PolyA inhibitor,HTR5A ag ctr
O=C1C2C3C=CC(C3)C2C(=O)N1CCCCCCN1C(=O)C2C3C=CC(C3)C2C1=O (stereo unspecified),20,0,2,-28,/,2
Cc1ccc(/C=C/c2nnc(-c3cccs3)o2)cc1,7,5,-33,13,-8,-6
Cn1c(CCC(=O)O)nc2cc(S(=O)(=O)N3CCCCC3)ccc21,/,-2,9,-12,/,4
Cc1cccc(NS(=O)(=O)c2cccc3cccnc23)n1,27,0,0,-40,3,13*
COc1ccc(/C=N/NC(=O)C(C)Sc2ccccn2)cc1[N+](=O)[O-] (stereo unspecified),5,-3,16,22,6,11*
C(=N\Nc1ccc(-n2ccnc2)nn1)/c1ccccc1,44*,-1,4,-11,-2,1
Cc1cc(C)c(NC(=O)COC(=O)c2ccncc2)c(C)c1,/,-2,13,17,/,-5
C(=C\c1nc(N2CCCC2)c2ccccc2n1)/c1ccccc1,64*,2,-13,0,-16,0
O=C(NCCN1CCCC1=O)C1CCC(=O)N(CCc2ccc(Cl)cc2)C1 (stereo unspecified),32*,-2,11,6,-4,5
CCN1CCN(c2ccc(S(=O)(=O)N3CCOCC3)cc2NC(=O)/C=C/c2ccc([N+](=O)[O-])cc2)CC1,/,7,-44,15,17,1
Cc1ccc(S(=O)(=O)N2CCN(C(=O)c3cc(S(=O)(=O)N4CCOCC4)ccc3Cl)CC2)c(C)c1,/,-2,7,-18,/,13*
CCOc1ccc2nc(N3CCCC(C(=O)N4CCN(CC)CC4)C3)sc2c1 (stereo unspecified),34*,-2,8,15,15,-6
COc1cccc(/C=N/NC(=O)C(C)Sc2ccccc2)c1 (stereo unspecified),30*,-1,2,-9,0,1
O=C(Nc1ccccc1C(=O)O)c1ccccc1,-3,0,0,-11,-1,-3
COc1cc2ncnc(NCc3cccc(F)c3F)c2cc1OC,9,2,-9,-33,-5,9.2*
O=C(NNC(=O)c1csc(N2CCOCC2)n1)c1cccnc1,/,1,-8,-40,-2,13
CCOC(=O)C(=Cc1cc(=O)c(OC)co1)C(=O)OCC,85*,15,-107,2,-20,7
CCNC(=O)C1CC(=O)N(Cc2ccc(F)cc2)C(=Nc2ccc(OC)cc2)S1 (stereo unspecified),5,-1,3,5,17,-2
Fc1ccc(-c2nc3ccccc3[nH]2)cc1,36*,3,-20,-5,10,2
Cc1ccc(-c2nc(CSCC(=O)Nc3cc(C)on3)c(C)o2)cc1,5,-3,16,0,-7,0
CCc1ccc(-c2cc(C)no2)cc1S(=O)(=O)N1CCN(c2ccc(F)cc2)CC1,15,-2,12,16,3,-2
N#Cc1ccc(-c2csc(-c3ccno3)n2)cc1,-4,/,/,/,-10,/
CCCc1cc(=O)n2nc(N3CCC(C(=O)Nc4c(F)c(F)c(F)c(F)c4F)CC3)sc2n1,-7,-3,14,-7,15,-2
COc1ccccc1N1CCN(C(=O)CSc2nc3ccccc3[nH]2)CC1,-7,0,2,11,13,1
Cc1nnc(SCC(=O)O)o1,26*,-2,10,4,20,-2
SMILES,NALP1 yeast inh,MOR-DOR ag,MOR-DOR inv ag,HTR5A inv ag,PolyA inhibitor,HTR5A ag ctr
O=C(NCCc1c[nH]c2ccccc12)C(F)(F)F,13,-2,11,-73,3,14*
COc1ccc(-c2cn(-c3ccc(C)c(Cl)c3)c(=S)[nH]2)cc1OC,-2,5,-23,-43,-18,12*
O=C(Nc1cc(Cl)cc(Cl)c1)c1ccno1,11,-3,15,9,-39,-2
CCOC(=O)CNC(c1ccccc1)c1cc(Br)ccc1NC(=O)CCN1CCOCC1 (stereo unspecified),98*,1,-10,-12,-22,5
O=[N+]([O-])c1ccc(S(=O)(=O)NN=Cc2ccc(Cl)c(Cl)c2)cc1,/,-2,8,-50,/,13*
CCNC(=O)CSc1ncnc2sccc12,6,-1,5,2,0,-1
NC(=O)c1ncn([C@@H]2O[C@H](CNCc3cccn3-c3ccncc3)[C@@H](O)[C@H]2O)n1,/,-2,11,-18,/,5
C[C@@]12CCC=C[C@H]1[C@H](c1ccc(C(F)(F)F)cc1)N(Cc1ccccc1)C2=O,4,1,-7,-2,13,13*
COC(=O)[C@@]1(Cc2ccc(OC)cc2)[C@H]2c3cc(C(=O)N(C)C)[nH]c3C[C@H]2CN1C(=O)c1ccccc1,14,-3,19,-9,0,14*
CC1CCN(CCCNC(=O)c2ccc(Cn3c(=S)[nH]c4ccc(Br)cc4c3=O)cc2)CC1,-2,/,/,/,-3,/
Cc1cc(C)nc(/N=C(\N)Nc2ccc(OCCC(C)C)cc2)n1,33*,1,-3,-13,-3,4
CCc1ccc(OCCOCC(O)CNC2CCCC2)cc1 (stereo unspecified),3,1,-5,-3,/,1
O=C(CN1CCCC1)Nc1c(C(=O)C2CC2)oc2ccccc12,26,2,-10,-21,-3,-4
CCc1nnc(NC(=O)c2nc(S(=O)(=O)Cc3ccccc3)ncc2Cl)s1,0,5,-24,-31,-7,8
O=C(Cn1nc(C(F)F)cc1C1CC1)N1CCCC1,4,-2,14,2,4,-1
CC(C)(C)C1CCc2sc(C(=O)NNC(=O)CCl)cc2C1 (stereo unspecified),-41,38*,-197,-163,-41,57*
Cc1cc(C)cc(-n2c(C)nc3cc(C(=O)O)ccc32)c1,13,-4,17,-4,-7,1
Cc1cccc(NC(=S)N/N=C/c2ccc(Cl)c([N+](=O)[O-])c2)c1,0,8,-44,-22,15,9.3*
C(=N\Nc1nc2ccccc2[nH]1)/c1c[nH]c2ccccc12,-13,3,-19,-9,2,3
Cc1cc(-n2c(C)cc(C(=O)CSc3ncnc4ccccc34)c2C)no1,16,7,-41,-19,-11,16*
O=C(CNC(=O)c1ccco1)NCC(=O)OCC(=O)c1ccc(Cl)c([N+](=O)[O-])c1,10,-18,94*,43*,11,-10
CC1CCN(CCCn2c(=S)[nH]c3c(sc4ccccc43)c2=O)CC1,-16,-2,12,4,11,-1
